Results: PubChem BioAssay

System: Human papillomavirus type 1a protein E7 (residues 44-93)
Test: small molecules binding HPV E7 44-93 – biochemical, small-molecule microarray, residues 44-93, 635 nm fluorescence, primary screen (AID 1108);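 note: E7 fragment applied at 1 µg/mL in TBST for 1 h at 4 C; score combines spot fluorescence with its signal to noise ratio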
Settings: fluorescence 635 nm, higher = more signal

In order of falling composite z-score:
1. COCCOC(=O)N1C(=O)[C@@]2(c3cc(C#CCC(C(=O)OC)C(=O)OC)ccc31)[C@H](C(=O)N1CCCCCCC1)[C@H]1C(=O)O[C@H](c3ccccc3)[C@H](c3ccccc3)N1[C@@H]2c1ccc(OCCO)cc1  1.49
2. [N-]=[N+]=NCc1ccccc1[C@H]1OC(c2ccc(OCCCO)cc2)=N[C@@]1(CCS(=O)(=O)c1ccccc1)C(=O)N1CCOCC1  1.44
3. Cc1ccc(S[C@]2(C(=O)NC3CC3)CC(=O)N(C3CCCCC3)[C@@H]2c2ccc(CO)cc2I)cc1  1.43
4. CC(C)c1ccc(NN2C(C(O)c3cccc(O)c3)C=CC3C(=O)N(c4ccccc4)C(=O)C32)cc1 (stereo not given)  1.43
5. CC=CC(O)C1C=CC2C(=O)N(c3ccccc3)C(=O)C2N1Nc1ccc(C(C)C)cc1 (stereo not given)  1.42
6. C=C(CCCC)/C(=C/C[C@H](OC(C)=O)c1ccc(CO)o1)c1cnc2ccccc2c1  1.39
7. [N-]=[N+]=NCc1ccccc1[C@@H]1OC(c2ccc(OCCCO)cc2)=N[C@]1(Cc1ccccc1)C(=O)N1CCCCC1  1.39
8. C=CCNC(=O)[C@@H]1[C@H]2C(=O)O[C@H](c3ccccc3)[C@H](c3ccccc3)N2[C@H](c2ccc(OCCO)cc2)[C@@]12C(=O)Nc1ccccc12  1.39
9. C[C@]1(C(=O)NCc2ccccc2)c2ccccc2C(=O)N(Cc2ccc(OC(F)(F)F)cc2)[C@H]1c1ccc(CO)cc1  1.39
10. CC(C)CNC(=O)[C@@]1(c2ccc([N+](=O)[O-])cc2)CC(=O)N(CC23CC4CC(CC(C4)C2)C3)[C@@H]1c1ccc(CO)cc1I  1.39
11. CC(C)C[C@@H]1NC(=O)[C@H]2C[C@@H](C(=O)NCCCCCNC(=O)CS)[C@@H](c3cccc(OCCO)c3)N2C1=O  1.38
12. CCC[C@@H]1C=C(C(=O)O)[C@H](c2ccc(C)cc2)N1S(=O)(=O)c1ccc(C)cc1  1.36
13. O=C(CS)NCCCCCCNC(=O)[C@H]1C[C@H]2C(=O)N3CCC[C@H]3C(=O)N2[C@H]1c1cccc(OCCO)c1  1.36
14. COCCOC(=O)N1C(=O)[C@@]2(c3cc(C#CCC(C(=O)OC)C(=O)OC)ccc31)[C@H](C(=O)N1CCN(c3ncccn3)CC1)[C@H]1C(=O)O[C@H](c3ccccc3)[C@H](c3ccccc3)N1[C@@H]2c1ccc(OCCO)cc1  1.34
15. [N-]=[N+]=NCc1ccccc1[C@@H]1OC(c2ccc(OCCCO)cc2)=N[C@]1(Cc1ccccc1N=[N+]=[N-])C(=O)NCc1ccccc1  1.33
16. CCCCC(CC)C(O)C1C=CC2C(=O)N(c3ccccc3)C(=O)C2N1Nc1ccccc1 (stereo not given)  1.33
17. CN1CCC(CCCO)=CC1c1ccc(CN2CCCC2)cc1 (stereo not given)  1.25
18. CC(C)c1ccc(NN2C(C(O)c3c(F)cccc3Cl)C=CC3C(=O)N(c4ccccc4)C(=O)C32)cc1 (stereo not given)  1.23
19. CC(C)NC(=O)[C@@H]1c2ccccc2C(=O)N(Cc2ccccc2Cl)[C@H]1c1ccc(CO)cc1  1.17
20. CCOC(=O)C[C@H]1[C@H](OC(=O)c2ccccc2-c2ccccc2)[C@@H](NC(=O)c2ccc3ccccc3c2)c2cc(OCCCO)ccc2N1C(=O)c1ccc2ccccc2n1  1.12
21. O=C1OCCC=C[C@H]2OC34C=CCN(Cc5ccccc5)C(=O)[C@H]3N(CCCCCO)C(=O)[C@@H]4C12 (stereo not given in full)  1.1
22. CC(=O)NCCCC[C@@H]1NC(=O)[C@H]2C[C@@H](C(=O)NCCCCCC[N+](C)(C)C)[C@@H](c3cccc(OCCO)c3)N2C1=O  1.1
23. [N-]=[N+]=NCc1ccccc1C[C@@]1(C(=O)NCC(O)CO)N=C(c2ccc(OCCCO)cc2)O[C@@H]1c1ccccc1CN=[N+]=[N-] (stereo not given in full)  1.06
24. C=CC[C@@H](OC(=O)Nc1ccc(OC)cc1)c1ccc(O)c2ccccc12  0.94
25. COCCOC(=O)N1C(=O)[C@@]2(c3cc(C#CCNC(N)=O)ccc31)[C@H](c1ccc(O)cc1)N1[C@H](c3ccccc3)[C@H](c3ccccc3)OC(=O)[C@H]1[C@@H]2C(=O)Nc1nc2ccccc2s1  0.793
26. CCOC(=O)C[C@H]1[C@H](OC(=O)c2ccc(-c3ccccc3)cc2)[C@@H](NC(=O)c2ccc3ccccc3c2)c2cc(OCCCO)ccc2N1C(=O)Cc1ccc(OC)cc1  0.758
27. COc1ccccc1CN1C(=O)c2ccccc2[C@@H](C(=O)NCCN2CCOCC2)[C@@H]1c1ccc(CO)cc1  0.623
28. C=CC(COC(C)=O)NS(=O)(=O)c1ccc(Br)cc1 (stereo not given)  0.62
29. N#Cc1ccc(NN2C(C(O)c3ccc([N+](=O)[O-])cc3)C=CC3C(=O)N(c4ccccc4)C(=O)C32)cc1 (stereo not given)  0.61
30. Cc1cc(C)c(C(O)C2C=CC3C(=O)N(c4ccccc4)C(=O)C3N2Nc2ccc(C#N)cc2)c(C)c1 (stereo not given)  0.486
31. [N-]=[N+]=Nc1ccccc1[C@H]1OC(c2ccc(OCCCO)cc2)=N[C@@]1(CCS(=O)(=O)c1ccccc1)C(=O)O  0.447
32. COc1ccc([Si](C)(C)[C@@H]2[C@@H](CCn3cc([C@H](O)c4ccccc4)nn3)O[C@]3(C(=O)N(Cc4ccc(N5C(=O)c6cccc7cccc5c67)cc4)c4ccccc43)[C@H]2C)cc1  0.314
33. COCCOC(=O)N1C(=O)[C@@]2(c3cc(C#CCCO)ccc31)[C@H](c1ccc(O)cc1)N1[C@H](c3ccccc3)[C@H](c3ccccc3)OC(=O)[C@H]1[C@@H]2C(N)=O  -0.0809
34. COc1cccc(C(=O)O[C@H]2CC[C@]3(C)C4=C(CCC3C2(C)C)[C@]2(C)CC[C@H]([C@H](C)CCCC(C)C)[C@@]2(C)CC4)c1 (stereo not given in full)  -0.212
35. C=C(C(=O)CC[C@H](OC(C)=O)c1ccc(OCCO)cc1)C(C)C  -0.268
